# Measurements published in PubChem BioAssay AID1942 (Johns Hopkins Ion Channel Center, 2009).
# Out of some 2,400 compounds screened, about 580 (24%) were called active.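 Rule for the calls: active = activity change at or above the mean plus 3 SD of buffer wells without dofetilide, per plate; inactive = the rest.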 Only a sample is shown.
# Target: Potassium voltage-gated channel subfamily KQT member 2 (Rattus norvegicus) (UniProt O88943)
# Assay: KCNQ2 potentiation in CHO cells – cell-based, FluxOR thallium flux, counter-screen for hERG block protector project, confirmation (AID 1942);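 note: normalized value minus buffer-control mean plus three SD of buffer wells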
# Details: FluxOR thallium flux fluorescence, at 10 µM, stronger effect = higher value
# Sequence of Potassium voltage-gated channel subfamily KQT member 2 (Rattus norvegicus) (O88943 whole entry, looked up): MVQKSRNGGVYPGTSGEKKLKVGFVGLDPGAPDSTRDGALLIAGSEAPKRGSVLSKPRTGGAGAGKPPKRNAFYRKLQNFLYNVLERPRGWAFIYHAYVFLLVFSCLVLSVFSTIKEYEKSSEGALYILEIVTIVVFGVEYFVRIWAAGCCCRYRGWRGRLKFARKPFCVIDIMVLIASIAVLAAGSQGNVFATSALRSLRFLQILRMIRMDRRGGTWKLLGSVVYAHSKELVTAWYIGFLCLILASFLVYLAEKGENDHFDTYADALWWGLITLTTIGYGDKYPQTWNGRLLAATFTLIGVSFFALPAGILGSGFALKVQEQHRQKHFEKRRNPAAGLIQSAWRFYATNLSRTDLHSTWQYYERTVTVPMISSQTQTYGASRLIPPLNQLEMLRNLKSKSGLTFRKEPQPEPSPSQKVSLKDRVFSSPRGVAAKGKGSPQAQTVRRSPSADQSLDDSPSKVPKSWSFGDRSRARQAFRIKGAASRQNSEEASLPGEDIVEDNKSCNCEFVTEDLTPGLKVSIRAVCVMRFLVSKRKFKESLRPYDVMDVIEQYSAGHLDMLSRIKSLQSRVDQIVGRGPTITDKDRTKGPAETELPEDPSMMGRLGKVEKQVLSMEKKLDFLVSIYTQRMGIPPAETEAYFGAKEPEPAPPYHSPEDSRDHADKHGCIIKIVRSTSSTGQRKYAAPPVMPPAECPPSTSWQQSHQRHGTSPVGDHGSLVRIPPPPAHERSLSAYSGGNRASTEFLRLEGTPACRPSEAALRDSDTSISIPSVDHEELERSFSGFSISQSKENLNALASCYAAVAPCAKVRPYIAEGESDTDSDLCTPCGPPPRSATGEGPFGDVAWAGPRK
row,SMILES,"activity change, less the hit threshold"
1,CC(C)CN1C(=O)/C(=C/c2ccco2)NC1=S,-20.7% (inactive)
2,CC(NC(=O)NC1CCCCC1)c1ccccc1 (stereo not drawn),26.3% (active)
3,Oc1c(Br)cc(Br)cc1C=Nc1ccc2[nH]ncc2c1,33% (active)
4,CC(=O)c1c(C)[nH]c(-c2ccccc2)nc1=S,-7.7% (inactive)
5,Cc1ccc(-c2nc(N)s[n+]2-c2ccccc2)cc1,11.3% (active)
6,Cc1cccc(C(=O)NC(=S)NNC(=O)COc2c(C)cccc2C)c1,-27.8% (inactive)
7,Cc1cc(-c2csc3nc[nH]c(=S)c23)cc(C)c1C,33.7% (active)
8,O=C(NC(=S)N1CCN(c2c(Cl)cccc2[N+](=O)[O-])CC1)c1cccs1,7.2% (active)
9,O=C(NC(=S)NNC(=O)c1cccs1)c1ccc(Br)o1,-12.6% (inactive)
10,CNC(=S)Nc1sc2c(c1C(=O)OC)CCC2,8.9% (active)
11,CCOc1ccc2nc(/N=C/c3c(C)[nH]n(-c4ccccc4)c3=O)sc2c1,109% (active)
12,Cc1nc(Oc2ccc(Cl)cc2)c2oc3ccccc3c2n1,-15.6% (inactive)
13,Cc1ccc(NC(=O)C2C3CCC(O3)C2C(=O)O)cc1C (stereo not drawn),-2.7% (inactive)
14,COc1ccc(C(=O)CC(=O)C(=O)Nc2ccccc2)cc1,3.1% (active)
15,CCc1cc(=O)[nH]c(SCc2ccc(C)cc2)n1,-15.8% (inactive)
16,O=[N+]([O-])c1cccc(/C=C/c2nc(C=Nc3ccccc3)c(O)o2)c1,-18.2% (inactive)
17,O=C(Cc1cccs1)Nn1c(Cc2cccs2)nc2ccccc2c1=O,54.3% (active)
18,C=C(C)CSc1nc(N)cc(=O)[nH]1,-12% (inactive)
19,CCOc1cc(C(=O)NC)cc(OCC)c1OCC,-15.9% (inactive)
20,Cc1ccc(/C(O)=C/C(=O)C(=O)NC23CC4CC(CC(C4)C2)C3)cc1,1.2% (active)
21,CCN(CC)c1ccc(NC(=S)NC(=O)c2ccco2)cc1,35.9% (active)
22,CCc1ccc2[nH]c(O)c(N=Nc3nc(-c4ccccc4)cs3)c2c1,-16.3% (inactive)
23,CC(=O)c1cc(N2CCC(C(=O)O)CC2)ccc1[N+](=O)[O-],-24.9% (inactive)
24,CN1N=C(C(=O)N2CCc3c([nH]c4ccccc34)C2c2c(F)cccc2Cl)CCC1=O (stereo not drawn),-22.4% (inactive)
25,CCOC(=O)C1=NN(C(=O)c2ccc(C)cc2)C(O)(c2ccc(Cl)cc2)C1 (stereo not drawn),88.1% (active)

row,SMILES,"activity change, less the hit threshold"
1,O=C(CCNS(=O)(=O)c1ccc(Cl)cc1)OCC(=O)N1CCN(C(=O)c2ccco2)CC1,-17.9% (inactive)
2,O=c1c(-c2ccccc2)nc(-c2ccccc2)cn1O,65.1% (active)
3,CNC(=S)N/N=C/c1cc(Br)cc(Br)c1O,-6.6% (inactive)
4,Cc1cc(=O)[nH]c(N/N=C2/CCCC/C2=C\c2ccccc2)n1,-11.4% (inactive)
5,O=C(NC(=S)N(Cc1ccccc1)Cc1ccccc1)c1ccccc1F,38.8% (active)
6,CN(C)C(=O)c1ccc(NC(=O)c2cncc(Br)c2)cc1,-12% (inactive)
7,CC(NS(=O)(=O)c1ccccc1)C(N)=O (stereo not drawn),-21.1% (inactive)
8,COc1ccc(-c2nc(=S)c3ccc4ccccc4c3[nH]2)cc1,51.5% (active)
9,O=C(NCCCN1CCOCC1)c1ccc(CS(=O)(=O)Cc2ccccc2Cl)o1,-26.5% (inactive)
10,CCOCCOCN(C#N)c1nc(OC)nc(N(C)C)n1,-20.4% (inactive)
11,CC(C)N(Cc1ccccc1)C(=S)NC(=O)C1(C)CC1(Cl)Cl (stereo not drawn),32.4% (active)
12,CC(C)(C)NC(=O)C(=O)NNC(=O)c1ccc(C(C)(C)C)cc1,27.1% (active)
13,O=C(NCc1ccc(Cl)cc1)C1CCN(S(=O)(=O)c2cccc3nonc23)CC1,-10% (inactive)
14,CC(C)(C)n1nnnc1C(c1cc2cc3c(cc2[nH]c1=O)OCCO3)N1CCSCC1 (stereo not drawn),-17.4% (inactive)
15,CC(C)C1Cc2c(sc3[nH]c(=S)n(Cc4ccccc4)c(=O)c23)CO1 (stereo not drawn),19.3% (active)
16,COC(=O)c1sc(NC(=S)NC(=O)c2ccccc2F)nc1C,11.7% (active)
17,CCCC(=O)NC(=S)Nc1nc(-c2ccc(OC)cc2)cs1,-16.3% (inactive)
18,Cc1nnc(NC(=O)C2CCCN(S(=O)(=O)c3ccccc3C(F)(F)F)C2)s1 (stereo not drawn),4.9% (active)
19,Clc1ccc(Nc2ccc(Cl)nn2)cc1,7.4% (active)
20,O=C(Nc1ccc(Cl)c(Cl)c1)Nc1nnc(CSc2ccccc2)s1,-5.4% (inactive)
21,O=C(NC(=S)Nc1ccccc1)c1cc(-c2ccccc2)nc2ccccc12,-5.5% (inactive)
22,COC(=O)c1ccc(NN=Nc2ccc(C)cc2)cc1,-4.6% (inactive)
23,CCCN1C(=O)/C(=C/c2ccc(C)s2)NC1=S,80.4% (active)
24,Cc1noc(C)c1CSc1ncnc2sc3c(c12)CCCCC3,14.8% (active)
25,Cc1ccc(CNC(=O)CN(C(=O)C2(C)CC(=O)N=C3C=CC=CN32)c2ccccc2F)cc1 (stereo not drawn),-10.9% (inactive)

row,SMILES,"activity change, less the hit threshold"
1,O=[N+]([O-])c1cccc(/C=N/N=C\c2ccccc2)c1,-20.8% (inactive)
2,COc1ccc(-n2c(=S)[nH]c3ccccc3c2=S)cc1,-7.3% (inactive)
3,Oc1c(N=NC(=S)Nc2ccccc2F)c2ccccc2n1Cc1cccc(Cl)c1,-13% (inactive)
4,CCOc1ccc(NC(=O)c2ccc3c(c2)CCN3S(C)(=O)=O)cc1,-27.8% (inactive)
5,O=c1[nH]n2c(=O)c3c([nH]c2c1N=Nc1ccccc1)CCC3,-11.6% (inactive)
6,C=CCNC(=S)Nc1sc2c(c1C(=O)OCC)CC(C)(CC)OC2 (stereo not drawn),15.9% (active)
7,O=c1c2c3c(sc2[nH]c(=S)n1Cc1ccco1)CCC3,26.9% (active)
8,CN(C)CCNc1ncnc2c1sc1nc(N3CCCC3)c3c(c12)CC(C)(C)OC3,-13.1% (inactive)
9,O=C(NC(=S)Nc1cc(C(F)(F)F)ccc1Cl)c1ccccc1,-6.4% (inactive)
10,Cc1ccccc1NC(=O)CN1C(=O)S/C(=C\c2ccc(-c3cccc(C(=O)O)c3C)o2)C1=O,-22.4% (inactive)
11,O=C(NC(=S)N1CCc2ccccc21)c1ccco1,0.6% (active)
12,O=C(COc1cccc(-n2cnnn2)c1)Nc1ccc([N+](=O)[O-])cc1,-13.3% (inactive)
13,C=C(C)C1CC=C(C)/C(=N/NC(=O)CCC(=O)Nc2ccccc2Cl)C1 (stereo not drawn),-11.1% (inactive)
14,CCOC(=O)c1sc2nc(Cc3ccc(Cl)cc3)[nH]c(=S)c2c1C,-4.8% (inactive)
15,O=C(c1cncc(Br)c1)N1CCc2ccccc2C1,-24.3% (inactive)
16,O=C(CN1CCN(Cc2ccccc2)CC1)NCc1ccccc1Cl,-10.1% (inactive)
17,COc1ccc(C(=O)CC(=O)C(=O)Nc2ccc(Cl)cc2)cc1,-2.1% (inactive)
18,O=C(Nc1cccnc1)c1ccc(COc2cc(Cl)ccc2Cl)o1,-20% (inactive)
19,O=C(NC(=S)Nc1nc(-c2ccc([N+](=O)[O-])cc2)cs1)c1ccco1,20.1% (active)
20,O=C(NC1CCCC1)c1ccc(Br)o1,-20.5% (inactive)
21,COCCNC(=O)C1CCN(S(=O)(=O)N2CCC3(CC2)OCCO3)CC1,-21.8% (inactive)
22,Fc1ccccc1NC(=S)N/N=C/c1ccccc1Br,-25.7% (inactive)
23,N#C/C(=N/Nc1ccc([N+](=O)[O-])cc1)C(=N)N1CCCCC1,-6.1% (inactive)
24,O=C(N1CCOCC1)N1CCC(c2nc(-c3ccc(S(=O)(=O)N4CCOCC4)cc3)no2)CC1,-23.6% (inactive)
25,CCCN1Cc2cccc(C(=O)NCc3cccs3)c2C1=O,-23.8% (inactive)

row,SMILES,"activity change, less the hit threshold"
1,CCCCC1(O)CC(C(F)(F)F)=NN1C(=O)COc1ccccc1 (stereo not drawn),-22.2% (inactive)
2,Cc1ccc(-n2c(=O)c3cc4c(=O)n(-c5ccc(C)c(C)c5)c(=O)c4c(C(=O)c4ccc(C(=O)O)cc4)c3c2=O)cc1C,-9.5% (inactive)
3,O=C(NC(=S)N1CCCC1)c1ccc(Cl)cc1,4.3% (active)
4,S=c1[nH]cnc2scc(-c3ccc(Br)cc3)c12,4.9% (active)
5,Cc1nn(-c2ccc(Cl)nn2)c(=O)c2ccccc12,-19.3% (inactive)
6,Cc1cc(=S)nc(-c2ccccn2)[nH]1,-4.4% (inactive)
7,CSCC[C@H](NC(=O)Nc1ccc(C)cc1C)C(=O)O,-12% (inactive)
8,CCCCOc1ccc(-c2c(C#N)c(N)[nH]c(=S)c2C#N)cc1,-10.1% (inactive)
9,COc1cccc2sc(Nc3nnc(-c4ccccc4Cl)o3)nc12,9.4% (active)
10,O=c1c2ccccc2nc(-c2ccc(Cl)c(Cl)c2)n1O,68.4% (active)
11,CCSc1nnc(NC(=O)CC(C)C)s1,-11.1% (inactive)
12,N#CC(=C1SC=CS1)c1nc(-c2ccccc2)cs1,-21.5% (inactive)
13,CC(=O)CSc1ncnc2sc3c(c12)CCC(C)C3 (stereo not drawn),89.9% (active)
14,C=CCNC(=O)COc1ccc(Oc2ccccc2)cc1,-6.4% (inactive)
15,COc1cccc(/C=N/Nc2nc3ccccc3[nH]2)c1O,-3.2% (inactive)
16,CCOC(=O)N1CCN(C(=O)c2ccc(Cl)c(S(=O)(=O)Nc3ccccc3)c2)CC1,-3.5% (inactive)
17,CS(=O)(=O)N1CCN(c2ccccc2NC(=O)Nc2cccc(Cl)c2)CC1,-24.2% (inactive)
18,CC(C)OC(=O)C1CC(C)(O)C(=O)C(C(=O)OC(C)C)C1c1ccc([N+](=O)[O-])cc1 (stereo not drawn),-20.5% (inactive)
19,c1ccc2oc(-c3ccn[nH]3)cc2c1,-0.3% (inactive)
20,CCOC(=O)c1nc(C)n(-c2ccc(Cl)cc2)n1,-12.5% (inactive)
21,Oc1c(Br)cc(Br)cc1CNc1cccc2cccnc12,-29.6% (inactive)
22,Cc1cc(C)c(S(=O)(=O)Nc2cccc(-n3cnnn3)c2)c(C)c1,-20.5% (inactive)
23,CN(Cc1ccccc1)C(=S)NC(=O)c1cccs1,7.6% (active)
